Whole data set: some 68,000 sequences, median “fluorescence intensity (a.u.)” near 9,100, cut for the highest 2% near 16,000. The full list was thinned out, with the highest values kept by preference.
biological target: OsWRKY34 (Oryza sativa, UniProt Q0JBA9 1-250); assay: protein-binding microarray (RPBM); PBS, 2% BSA, 51.3 ng/ul salmon testes DNA, 50 uM zinc acetate, 200 nM TF, 25 C, 1 h; high values mean tight binding; conditions: protein: recombinant; tags: N-terminal polyhistidine and DsRed monomer fusion (pET32a); label: CyDye5-dUTP incorporated in the synthesized complementary strand; 3' TTTTT single-stranded linker to array surface; dsDNA, one strand shown
In short: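 Binding signal is reported as fluorescence intensity per feature (arbitrary units) from an Axon 4000B scanner. Incubation used 200 nM of each Ni–NTA-purified, N-terminally polyhistidine- and DsRed-fused transcription factor from E. coli BL21-CodonPlus on a double-stranded custom Agilent array for 1 h at 25 °C, with 50 µM zinc acetate in the buffer, followed by washing.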

OsWRKY34, sequence (Q0JBA9 entry or part of it): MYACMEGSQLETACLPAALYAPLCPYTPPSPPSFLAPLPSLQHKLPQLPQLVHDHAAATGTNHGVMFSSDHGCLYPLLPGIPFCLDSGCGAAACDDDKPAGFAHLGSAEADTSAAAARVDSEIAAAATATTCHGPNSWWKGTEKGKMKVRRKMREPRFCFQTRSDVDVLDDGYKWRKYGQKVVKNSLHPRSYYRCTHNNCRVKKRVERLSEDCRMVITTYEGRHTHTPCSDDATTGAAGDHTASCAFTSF

Point of comparison: “CAACAGACTCTTCCCCTTCGCTCGCTCGCCTCCTCTTTCCCGGAGTCACCTAGTGCAG”, binding signal 8220 fluorescence intensity (a.u.). Against it:
- GTGCTCGGCTCCTCTCTCAGTAGCTTGTATGTGTCAGTTGCGGAGTCACCTAGTGCAG — higher, 10500 fluorescence intensity (a.u.)
- AGCTTCAACCTCTTGTAACTTTCCTTTGAGTATATCTCTCCGGAGTCACCTAGTGCAG — higher, 10200 fluorescence intensity (a.u.)
- TGTCCGGTATTTTAAGTTTAGGGTGAGTAATATCTGGTTTCGGAGTCACCTAGTGCAG — higher, 10600 fluorescence intensity (a.u.)
- GGTGTGATATATCTGGTTTTGTGGTTCGGTGGGGTAATTCCGGAGTCACCTAGTGCAG — higher, 22000 fluorescence intensity (a.u.)
- GGGTGAAAATGTCTGGTTTTGTGGTTTAAGGGTGTAATTCCGGAGTCACCTAGTGCAG — higher, 8700 fluorescence intensity (a.u.)
- TTGGGTTTAGGGCGGTAATTCGGTTGACCGCGATAGTTCACGGAGTCACCTAGTGCAG — higher, 12400 fluorescence intensity (a.u.)
- GGGTGAGTAATATCTGGTTTTTGGGTTTAGGGCGGTAATTCGGAGTCACCTAGTGCAG — higher, 17700 fluorescence intensity (a.u.)
- GGATATCCGGTTTTGTGGTTGGGTGACGATTTTGTAATTCCGGAGTCACCTAGTGCAG — higher, 9010 fluorescence intensity (a.u.)
- CATCATACAGTAACAGCACAAGCACACACTACACGCACTCCGGAGTCACCTAGTGCAG — higher, 8640 fluorescence intensity (a.u.)
- GGGTTGGTTCCTGCCTCTCGAGTCTCAGCAAGTGTGTCACCGGAGTCACCTAGTGCAG — higher, 11500 fluorescence intensity (a.u.)
- CAAATGGCCCACCTGTCCTAGCTTGGCCCGGCCCGGGCACCGGAGTCACCTAGTGCAG — higher, 8680 fluorescence intensity (a.u.)
- TAGCTCCAGTATTAATTTCTTTCCATCCTCCATTTTCTTGCGGAGTCACCTAGTGCAG — higher, 9120 fluorescence intensity (a.u.)
- TACATCCCTTGCCATCTCCATCGCCGGCTTCCTCGCCATTCGGAGTCACCTAGTGCAG — higher, 17100 fluorescence intensity (a.u.)
- CTAGCTTCGCCATCCACATTCTTCTTGCTTCTTGCTCCTCCGGAGTCACCTAGTGCAG — higher, 12700 fluorescence intensity (a.u.)
- TCTTTCTTCCATTGCACCTAGCTTTCATCTTCTTCTCTTCCGGAGTCACCTAGTGCAG — higher, 14200 fluorescence intensity (a.u.)
- ATCCATCCATCTATTCGCTTCCCTTTCCTTGCACCTCTGCCGGAGTCACCTAGTGCAG — higher, 9050 fluorescence intensity (a.u.)
- CCATTCTTTCATCTCGCTTCACCTCATCGCCATTGCCATCCGGAGTCACCTAGTGCAG — higher, 8810 fluorescence intensity (a.u.)
- CCTTCACCTCCTTGCAAGTTCCATTCTTTCATCTCGCTTCCGGAGTCACCTAGTGCAG — higher, 16500 fluorescence intensity (a.u.)
- TTTGTCAATTGATGTATACATATGTGCTTTGTGTTCCTACCGGAGTCACCTAGTGCAG — higher, 11100 fluorescence intensity (a.u.)
- CTGATTCGAACGCAGCCATAGTCACTCTTTCACTCTCACTCGGAGTCACCTAGTGCAG — higher, 11000 fluorescence intensity (a.u.)
- GTAAATCCGCTCCAATTGACTCTACCAACCCACCCGTGCTCGGAGTCACCTAGTGCAG — higher, 9420 fluorescence intensity (a.u.)
- AATTTGTGTGTAATTTTTTAGGATTTGTGATGTATTTGATCGGAGTCACCTAGTGCAG — higher, 9210 fluorescence intensity (a.u.)
- CCACACTTGCCCGCTACCCACTCTGATCTATCTCCACTGTCGGAGTCACCTAGTGCAG — higher, 9630 fluorescence intensity (a.u.)
- TCTCCTCCCTCGTTTCTCCTGACACGCTCTCATCCTACAACGGAGTCACCTAGTGCAG — higher, 8660 fluorescence intensity (a.u.)
- TCAGTCGCTTCCTCTCTTTATTATCACAGATTCACAGTCCCGGAGTCACCTAGTGCAG — higher, 8370 fluorescence intensity (a.u.)
- GCAATTTGCCTCTTTGTTCCTCATAGTCCAGACACAATTCCGGAGTCACCTAGTGCAG — higher, 9840 fluorescence intensity (a.u.)
- TTATCACAGATTCACAGTCCTTTGCCTTCATAAACACCTCCGGAGTCACCTAGTGCAG — higher, 65500 fluorescence intensity (a.u.)
- AACTTTTTCATGTCACTTCACTTTTTTTTGTTAGCAGCCTCGGAGTCACCTAGTGCAG — higher, 11200 fluorescence intensity (a.u.)
- TGAACACACGCACGCAAACCCTACCTCCATGAGTATCTTCCGGAGTCACCTAGTGCAG — higher, 10500 fluorescence intensity (a.u.)
- TTAAATAAGACAAATGGTCAAACATGTGCTAAAAAGTCAACGGAGTCACCTAGTGCAG — higher, 10600 fluorescence intensity (a.u.)
- AAAGGAATGGCCCAAATAAACAAGTTTTTTCCTAAAATAACGGAGTCACCTAGTGCAG — higher, 63000 fluorescence intensity (a.u.)
- AATTTATGGAGATCATTTTTTTTCTGTTTCAAAGGAAAAACGGAGTCACCTAGTGCAG — higher, 19200 fluorescence intensity (a.u.)
- CTAATTGTTTTTTTAAATAGTGTTTTGTTTTATTGAAAACCGGAGTCACCTAGTGCAG — higher, 9040 fluorescence intensity (a.u.)
- TTGATTCCGTGTCGCATATCTGTCTTAATTTCGTGGAAGGCGGAGTCACCTAGTGCAG — higher, 9570 fluorescence intensity (a.u.)
- GTCAAGAATGTGCTAAAAAGTCAACGGTGTCAAACAGTTTCGGAGTCACCTAGTGCAG — higher, 10600 fluorescence intensity (a.u.)
- TGTCTTAATTTCGTGGAAGGCCATAGCGGAGAGATCAAAACGGAGTCACCTAGTGCAG — higher, 17400 fluorescence intensity (a.u.)
- GTTTCCATTTCTGTTATTTTTTATTTCAAATTTCATTCTTCGGAGTCACCTAGTGCAG — higher, 11800 fluorescence intensity (a.u.)
- CATTGATTTTTTTTCTGTTTTCATGATCAATTTTTTTTCTCGGAGTCACCTAGTGCAG — higher, 11100 fluorescence intensity (a.u.)
- AAATTTAAAGTAATTTGACTTTGAAAGTCAAAACTTGTAACGGAGTCACCTAGTGCAG — higher, 8600 fluorescence intensity (a.u.)
- CGTCTTTTCTCCTTGTCTTGCTAGCCATATCAACGGAAGGCGGAGTCACCTAGTGCAG — lower, 8080 fluorescence intensity (a.u.)
- TAATGGAAAAAATTGTTTAAAAAAGGTCAAATAGTAAAAACGGAGTCACCTAGTGCAG — higher, 58800 fluorescence intensity (a.u.)
